Source: PubChem BioAssay AID2685 (National Center for Advancing Translational Sciences (NCATS), 2010)
The campaign covered roughly 320,000 compounds. About 2,100 (0.66%) were called active. About 53% were inconclusive and are not listed. The call rests on the fitted dose curve; in most records, active means well fitted inhibition curve with a large enough effect in the signal ratio, with a control signal flat (not every such curve was filed as active); inconclusive means small, poorly fitted or top-dose-only effect, or effect the other way, or a change in a side signal; inactive means flat fitted curve, though single readings scatter; the % refers to the signal ratio. The entries come from a sample that favours actives as a whole.

Assay: qHTS Assay for Lipid Storage Modulators in Drosophila S3 Cells;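 on cell number change: cells counted by Cell Tracker Red CMTPX staining in the red channel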; on lipid storage change, negative = inhibition: on the % scale 0 is the no-effect control and ±100 the full control effect
Details: BODIPY lipid droplet fluorescence, 18-24 h, cells fed with added oleic acid; cell number change: measured here: cell count max response; series mostly up to 46.1 µM; lipid storage change, negative = inhibition: at the top concentration
Outline: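 Laser-scanning cytometry quantifies lipid droplet accumulation (500–530 nm total intensity; droplet/cell object ratio) in oleic acid-fed (400 uM added) Drosophila S3 cells treated with a concentration series. 20 uM Triacsin C defined 100% inhibition.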
Potency means the concentration at half of the fitted maximal effect.

SMILES	lipid storage change, negative = inhibition	cell number change	outcome	Potency
COC(=O)c1ccc(N2C(=O)c3cc(N4CCOCC4)c([N+](=O)[O-])cc3C2=O)cc1	1.86% (inactive)	0.29%		
Cc1nn(C)c(Cl)c1C(=O)NCC(=O)NCc1ccccc1	-13.1% (inactive)	-13%		
CCn1c(=O)c2cc(C(=O)N(C)CC(OC)OC)sc2c2ccccc21	2.97% (inactive)	7.22%		
COC(=O)CN(c1cccc(C(C)=O)c1)S(C)(=O)=O	8.86% (inactive)	-12.6%		
COCCn1c(Cc2ccccc2)nnc1SCC(=O)Nc1cc(C)on1	-1.8% (inactive)			
COC(=O)c1oc(-c2ccc(Cl)cc2)nc1C		-10.5%	inactive	
COc1ccc(NC(=O)CN(C)C(=O)/C=C/c2ccc(OCc3ccccc3)cc2)cc1		-11.8%		0.731 µM (active)
O=C1NC(=O)C(CC(=O)N(Cc2ccco2)C2(C(=O)NC3CCCC3)CCCCC2)N1 (centres undefined)			inactive	
COc1ccc(C2C(C(=O)N3CCCCC3)CC(=O)N2c2ccc(OC)cc2)cc1 (centres undefined)	20.1% (inactive)	-20%		
CCOC(=O)c1cc(C)n(-c2ccccc2)c1C	3.49% (inactive)			
COc1ccc(-c2noc(C3CCCN(C(=O)c4ccc(C)cc4)C3)n2)cc1 (centres undefined)	4.74% (inactive)	10.5%		
O=C(CCS(=O)(=O)c1ccc(F)cc1)Nc1nc(-c2ccncc2)cs1		-16.7%	inactive	
CCOC(=O)N1CCC(N(CCN(C)C)C(=S)Nc2ccccc2OC)CC1	1.39% (inactive)	7.57%		
O=C(NCCCN1CCCCC1)C1CCCN(c2ncnc3c2nc2n3CCCCC2)C1 (centres undefined)		-4.96%		29.1 µM (active)
CCOCCCNC(=O)c1cccs1		17.5%		6.51 µM (active)
CCC(C)Sc1ccc([C@H]2N[C@@](Cc3ccccc3)(C(=O)OC)[C@H]3C(=O)N(C)C(=O)[C@@H]23)cc1 (some centres undefined)	-6.01% (inactive)	17.3%		
CCC(C)c1ccccc1NC(=O)c1[nH]c(C)c(C(C)=O)c1C (centres undefined)	-24.3% (inactive)	-4.58%		
O=C1C(=O)N(CCN2CCOCC2)C(c2ccccn2)/C1=C(/O)c1ccc(Cl)cc1 (centres undefined)	4.03% (inactive)	8.56%		
CC(=O)N1N=C(c2c(-c3ccccc3)c3cc(C)ccc3[nH]c2=O)CC1c1ccco1 (centres undefined)			inactive	
O=[N+]([O-])c1ccc(S(=O)(=O)CC2CSc3nc4ccccc4n32)cc1 (centres undefined)		-0.884%		32.6 µM (active)
CCS(=O)(=O)c1ccc2oc(SCC(=O)Nc3ccc(OC)cc3)nc2c1	11.2% (inactive)	7.84%		
O=C(CN1CCN(C(=O)CNC(=O)c2ccc3c(c2)OCO3)CC1)Nc1ccccc1Cl		2.76%	inactive	
CCOc1ccc(CC(C(N)=O)C(N)=O)cc1CN(C)C		-1.24%	inactive	
COc1cc(N)c(Br)cc1C(=O)O			inactive	

SMILES	lipid storage change, negative = inhibition	cell number change	outcome	Potency
O=c1cc(-c2ccc3c(c2)OCCO3)oc2ccc(Cl)cc12	5.34% (inactive)	12.3%		
COC(=O)/C=C/C(=O)Nc1cccnc1		-5.59%	inactive	
COc1ccc(NS(=O)(=O)c2ccc(C)c(C(=O)N3CC(C)OC(C)C3)c2)cc1 (centres undefined)	12.4% (inactive)	23.9%		
CCOc1ccc(NC(=O)c2ccco2)cc1S(=O)(=O)N1CCCC1		3.85%	inactive	
CCOC(=O)C1CCN(C(=O)Cn2cc(C(=O)C3CC3)c3ccccc32)CC1		3.64%	inactive	
COc1ccc(C(C)NC(=O)C2C(=O)NC3(C)CC2c2ccccc2O3)cc1 (centres undefined)	9.39% (inactive)	-6.03%		
CC1CCN(c2ccc(NC(=O)c3ccc([N+](=O)[O-])o3)cc2)CC1		0.613%		16.4 µM (active)
COc1ccccc1Oc1nc([N+](=O)[O-])nn1CC(N)=O	22.6% (inactive)	-6.43%		
O=C(O)CN1C(=O)CSc2ccccc21	-0.578% (inactive)	2.34%		
CC(C)=CC(O)C/C(C)=C/COc1ccc2ccc(=O)oc2c1 (centres undefined)	5.31% (inactive)	-2.96%		
COC1=C/C(=C/c2c(N)n3nc(CC(=O)N4CCCCC4)sc3nc2=O)C=CC1=O		-9.68%		14.6 µM (active)
COc1cccc(/C=N/NC(N)=S)c1OCc1cccc(Cl)c1		0.0836%		8.2 µM (active)
CCOC(=O)CNC(=O)CSc1ncnc2c1cnn2-c1ccc(C)cc1	11.5% (inactive)	-17%		
CCOC(=O)c1ccc(NC(=O)CSc2nnc(CNC(=O)c3ccco3)o2)cc1		-21.5%		3.66 µM (active)
CC1(C)CC(=O)N(c2ccc(C#N)cc2)C(=O)C1	2.37% (inactive)	-0.525%		
O=C(O)Cn1cc(C(=S)N2CCOCC2)c2ccccc21		-0.629%		23.1 µM (active)
COc1ccc(NC2CCCN(C(=O)c3ccc4nc(C)c(C)nc4c3)C2)cc1OC (centres undefined)			inactive	
O=C(NCCCN1CCCC1=O)c1cc(S(=O)(=O)N2CCOCC2)ccc1Cl	-23.3% (inactive)	15%		
CC1CCC(NC(=O)COC(=O)c2cccnc2Cl)CC1 (centres undefined)			inactive	
C(=N\N1CCN(Cc2ccccc2)CC1)/c1cccnc1	10.3% (inactive)	3.04%		
N/C(=N\OC(=O)c1cccc2ccccc12)c1ccc(Br)cc1		18.1%		10.3 µM (active)
O=C(CCS(=O)(=O)c1ccccc1)Nc1nc2cc3c(cc2s1)OCO3	10.2% (inactive)	-2.46%		
CCNc1nc(NCC)n2c(SCC(=O)Nc3ccccc3)nnc2n1	-3.31% (inactive)	9.23%		
Cc1ccc(NC(=O)CN(C)S(=O)(=O)c2ccc3c(c2)n(C)c(=O)c(=O)n3C)c(C)c1		25.1%	inactive	
